TbPYK inhibitor: qHTS of Trypanosoma Brucei Inhibitors; pyruvate kinase (Trypanosoma brucei), Q57TT1; TbPYK enzyme, Kinase-Glo Plus ATP luminescence, 45 min; Potency, µM (series often up to 76.8 µM), for inactives: at the top dose activity, negative = inhibition, usual class: inhibitors; hit rate 0.12% among 410,000; AID 624173, 2012; also: potency is read from the fitted curve at half-maximal effect; % is scaled to controls: 0 for no effect and ±100 for the full control effect; nearly all actives have a fitted effect of over 50% in size
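In this concentration-response screen, enzyme-free wells defined baseline while DMSO plates tracked drift. Each reaction combined TbPYK, substrate, compound and 130 uM ADP for 45 min at room temperature. Kinase-Glo Plus luminescence gave the signal.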
LmPK inhibitor: qHTS Assay for Inhibitors of Leishmania Mexicana Pyruvate Kinase (LmPK); Q27686; purified LmPK, Kinase-Glo ATP luminescence, 1 h; Potency, µM (titrated, usually from 57.5 µM), for inactives: top-dose activity change, negative = inhibition, usual class: inhibitors; hit rate 0.37% among 290,000; also: potency is read from the fitted curve at half-maximal effect; % is scaled to controls: 0 for no effect and ±100 for the full control effect
Target sequence (Q27686 whole entry, looked up): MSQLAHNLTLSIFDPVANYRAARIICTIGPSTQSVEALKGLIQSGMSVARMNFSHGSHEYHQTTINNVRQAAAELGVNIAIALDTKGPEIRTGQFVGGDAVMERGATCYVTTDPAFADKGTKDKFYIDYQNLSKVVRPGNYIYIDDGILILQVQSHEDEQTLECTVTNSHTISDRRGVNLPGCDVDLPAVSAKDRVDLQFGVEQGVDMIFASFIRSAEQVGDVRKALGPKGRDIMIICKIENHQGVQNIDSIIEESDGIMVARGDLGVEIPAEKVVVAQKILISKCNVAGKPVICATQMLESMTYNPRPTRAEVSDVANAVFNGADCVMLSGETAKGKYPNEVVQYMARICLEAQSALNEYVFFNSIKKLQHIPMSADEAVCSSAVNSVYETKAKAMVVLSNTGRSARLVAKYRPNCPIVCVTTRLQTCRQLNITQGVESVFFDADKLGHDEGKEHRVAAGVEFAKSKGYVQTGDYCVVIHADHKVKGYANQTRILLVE
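0.1 nM LmPK, 0.5 mM PEP, 0.1 mM ADP; 50 mM imidazole pH 7.2, 7 mM MgCl2, 50 mM KCl; 1 h RT. Kinase-Glo luminescence readout, normalized to no-enzyme (full inhibition) and uninhibited wells.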
Shiga toxin inh: A qHTS for Small Molecule Inhibitors of Shiga Toxin. AID 2315, 2010. inhibition, % at 38.7 µM. Vero cells, Shiga toxin protein synthesis inhibition reporter. hit rate 9.2% among 290,000; in the data active = inhibition mostly above about 28%, no sharp cut-off; inactive = mostly below about 43%; also: 0% is about no effect
RE007 growth inh: qHTS Assay for Inhibitors of the HIV-1 protein Vpr | S. pombe RE007 Vpr strain, BacTiter-Glo ATP luminescence, 24 h | Potency, µM (titrated, usually from 92.2 µM), inactives show top-dose activity change, negative = less growth, usual class: inhibitors | hit rate 0.21% among 360,000 | AID 651644, 2012; active = well fitted falling curve with a large enough effect; inconclusive = small, poorly fitted or top-dose-only effect; inactive = no such curve, though single readings can be large or run the other way; also: potency is read from the fitted curve at half-maximal effect; % is scaled to controls: 0 for no effect and ±100 for the full control effect; nearly all actives have a fitted effect of over 50% in size
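Fission yeast RE007 carrying one integrated HIV-1 vpr copy, seeded at OD 0.01 in PMG+AL medium with 23 nL pinned compound. Grown 24 h at 30 degrees; viability read by BacTiter-Glo luminescence after 5 min.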
Cycloheximide cs: Cycloheximide Counterscreen for Small Molecule Inhibitors of Shiga Toxin. cell reporter, cycloheximide protein synthesis inhibition counterscreen. max response, %. hit rate 12% among 300,000. AID 2314, 2010; in the data active = max response mostly above about 13%, no sharp cut-off; inactive = mostly below about 14%; also: read at 38.3 µM for the half of the compounds with a filed dose; 0% is about no effect
FBPA Giardia inh: qHTS Assay for Inhibitors of Fructose-1,6-bisphosphate Aldolase from Giardia Lamblia. A8B2U2. purified Giardia FBPA. Potency, µM (series often up to 59.6 µM), for the others: at the highest dose activity, negative = inhibition, actives largely listed as inhibitors. hit rate 0.71% among 290,000. AID 2451, 2010; also: potency is read from the fitted curve at half-maximal effect; % is scaled to controls: 0 for no effect and ±100 for the full control effect; nearly all actives have a fitted effect of over 55% in size
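Giardia FBPA (40 nM reagent) was preincubated 10 min at RT with compound (up to 57.5 uM final), then substrate plus GAPDH/TPI/NAD/arsenate coupling system with diaphorase/resazurin was added; resorufin fluorescence (525/598 nm) was read after 20 min.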
Numbers without * were called inactive; ? = inconclusive; nt = no result given; [ ] = dose if it differs, or a comment. This is one part of a sample in which hits are shown more often than they occur. Unless noted, calls follow the shape of the dose curve; as a rule, active = well fitted curve in the direction sought with a large enough effect; inconclusive = small, poorly fitted or top-dose-only effect, or another doubt; inactive = no such curve, though single readings can be large; an effect the other way counts as inactive or inconclusive.

SMILES	TbPYK inhibitor	LmPK inhibitor	Shiga toxin inh	RE007 growth inh	Cycloheximide cs	FBPA Giardia inh
Cc1ccc(NC(=O)CN2CCSc3ccc(S(=O)(=O)N4CCCC4)cc32)cc1	3%	nt	nt	nt	nt	nt
CCCN(CCC)C(=O)c1c(C)[nH]c(C(=O)OCC)c1C	nt	-2%	2	nt	1	0%
N#Cc1c(SCC(=O)Nc2nccs2)nc2c(c1-c1ccco1)CCCC2	-10%	1%	4	5%	17*	-13%
CCN(CCN1CCCC1)C(=O)c1cc(COc2ccccc2SC)on1	-7%	2%	-5	-10%	11	nt
c1ccc(COc2cccc(CNCc3cccs3)c2)cc1	-2%	0%	41	-1%	24*	-14%
CN1CCN(C(=O)c2cc(COc3ccccc3)on2)[C@@H](c2ccccc2)C1	-18%	3%	117*	-19%	55*	6%
CC(C)C(=O)N1CCN(c2ccc(NC(=O)c3cccs3)cc2Cl)CC1	-1%	-5%	25*	1%	12	-11%
O=C(N/N=C\c1cccnc1)c1ccccc1O	-3%	-1%	33*	-12%	23*	-4%
CN(C)C(CNC(=O)c1cc2ccccc2oc1=O)c1ccccc1 (centres undefined)	-2%	-8%	90*	-5%	27*	-3%
COc1ccc(CCNC(=O)C(=O)NCC(c2ccco2)S(=O)(=O)c2ccccc2)cc1OC (centres undefined)	0%	nt	nt	nt	nt	nt
CCOC(=O)c1c(C)oc2c1c1c(c3ccccc32)OCN(CCCC(=O)O)C1	1%	3%	89*	-9%	62*	?
COc1cc(Cn2c3ccc(NC(=O)NCc4ccc(F)cc4)cc3c(=O)n2C)ccc1F	2%	nt	nt	-9%[18.4 µM]	nt	nt
CCn1c([N+](=O)[O-])nc2c1c(=O)[nH]c(=O)n2C	2%	-9%	18	3%	11	13µM*
CCOc1ccc(OCc2ccc(C(=O)NN)o2)cc1	-1%	4%	54*	12%	30*	-1%
Cc1ccc(Nc2nc(COC(=O)COc3ccc(C=O)cc3)cs2)cc1	-19%	0%	69*	-2%	25*	-6%
Cc1ccccc1CS(=O)(=O)c1ncc(Cl)c(C(=O)Nc2ccc(F)cc2)n1	2%	11%	32	-6%	29*	nt
CC1CCN(C(=O)C(=O)Nc2sc3c(c2C(N)=O)CC(C)(C)OC3)CC1	0%	8%	-5	7%	-2	0%
S=c1[nH]nc2ccc3ccccc3n12	7.1µM*	nt	nt	-10%	nt	nt
Cn1cnnc1SCCOc1ccc(Cl)cc1	6%	-1%	88	9%	15*	-3%
CCN1C(=O)/C(=C/N2CCc3ccccc32)SC1=S	1%	-5%	69*	0%	16*	2%
CCCn1c(=O)c2ccccc2n2c(SCc3nc4ccccc4s3)nnc12	2%	-4%	142*	12%	31*	1%
O=c1c(-c2ccc(O)cc2O)coc2cc(O)cc(O)c12	4%	10%	6	9%	2	2%
C/C(=N\NC(=S)NCc1ccccc1)c1ccc2c(c1)OCCO2	0%	12%	93*	-12%	18	0%
Cc1oc(CN2CCOCC2)cc1C(=O)O	-5%	1%	13	10%	-3	1%
CN1CCN(c2ncc3ncc(=O)n(C4CC4)c3n2)CC1	nt	nt	nt	nt	nt	0%
CC(C)Cc1ccc(C(=O)NCCOc2ccccc2)o1	14%	-3%	80*	21%	29*	16%
CCOC(=O)c1nc(N2CCN(c3ccc(F)cc3)CC2)c2c(C)noc2n1	0%	nt	nt	nt	nt	nt
CCOC(=O)c1cnn(-c2ccccn2)c1N	-7%	-19%	99*	-21%	63*	-5%

Assay outcomes as filed in PubChem BioAssay.
